Here are results for 31 compounds from PubChem BioAssay (NCATS).

Calls of active or inactive are those of the source. Calls come from the whole dose curve.

The nature of the first test: qHTS drug screen for cell cycle checkpoint inhibitors in PARPi-resistant BRCA-mutant ovarian cancer cell lines. (AID 1963452). Particulars: PEO1/OlaR viability, CellTiter-Glo luminescence, 96 h; stronger effect = lower value. The procedure, abridged: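 PEO1, PEO4 and PEO1/OlaR ovarian cancer cells, 600 per well, exposed 96 h at 37C to a dilution series. Viability read by CellTiter-Glo luminescence, normalized to DMSO and empty wells; activity summarized as Z-AUC.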
In general terms: In qHTS, concentration-response curves come from the screen itself.
With `CCC(=O)N1CCN(c2ccc(-n3c(=O)ccc4cnc5ccc(-c6cnc7ccccc7c6)cc5c43)cc2C(F)(F)F)CC1`, the Z-AUC is -1.59 (inactive).
The same measure, in the same setting: for `C[C@H]1COC2=C1C(=O)C(=O)c1c2ccc2c1CCCC2(C)C` the value was 1.69 (inactive); for `N#CC(c1ccc(Cl)cc1)c1c(Cl)cc(-n2ncc(=O)[nH]c2=O)cc1Cl` (stereo not given), -0.392 (inactive); for `COc1ccnc(CS(=O)c2nc3ccc(OC(F)F)cc3[nH]2)c1OC` (stereo not given), 1.71 (inactive).
On to `Cc1cc2c(cc1C1(c3ccc(C(=O)O)cn3)CC1)C(C)(C)CCC2(C)C`, for which the Z-AUC was -0.226 (inactive).
Take `CN1CCN2c3ncccc3Cc3ccccc3C2C1` (stereo not given): the Z-AUC is -0.118 (inactive).
In the case of `O=C(NCCCCN1CCOCC1)c1cc2ccccc2o1`, the Z-AUC was 1.41 (inactive).
For `COc1cc2c(cc1OC)CC(=O)N(CCCN(C)C[C@H]1Cc3cc(OC)c(OC)cc31)CC2`, the Z-AUC was 0.967 (inactive).
On the same count and under the same terms, for `CC(C)C[C@@H](N)[C@H](O)C(=O)N[C@H](C(=O)N[C@H](C(=O)N[C@@H](CC(=O)O)C(=O)O)C(C)C)C(C)C` the value was -0.687 (inactive); for `CS(=O)(=O)c1ccc(C2=C(c3ccccc3)C(=O)OC2)cc1`, 0.327 (inactive).
Same read-out and setting: for `Cc1nc2c([nH]1)CCN(C(=O)c1ccc(NC(=O)c3ccccc3-c3ccccc3)cc1)c1ccccc1-2` the value was 0.604 (inactive).
Still for that read-out and setting: for `CN(C)CCN(C)C(=O)c1ccc(NC(=O)Nc2ccc(-c3nc(N4CCOCC4)c4ccn(CC(F)(F)F)c4n3)cc2)cc1` the value was -1.1 (inactive); for `O=C(O)c1nc(=O)[nH]c(=O)[nH]1`, 0.306 (inactive).
For the compound `CCCCOCCOc1nc(-c2ccc(C(=O)O)c(F)c2)sc1C`, the Z-AUC is 1.12 (inactive).
Still for that read-out and setting: under `NS(=O)(=O)c1cc(Cl)c(Cl)c(S(N)(=O)=O)c1` stands 0.54 (inactive); under `N#Cc1c(N(CC(=O)O)CC(=O)O)sc(C(=O)O)c1CC(=O)O`, 0.439 (inactive); under `Cc1cc(NC(=O)Nc2ccc(N(C)C)cc2)c2cc(F)cc(F)c2n1`, -0.154 (inactive).
With `O=C(O)Cc1cccc(OCCCN(Cc2cccc(C(F)(F)F)c2Cl)CC(c2ccccc2)c2ccccc2)c1`, the Z-AUC is -0.299 (inactive).
Still for that read-out and setting: for `CN1C(=O)C[C@H](C(=O)N[C@@H](Cc2cnc[nH]2)C(=O)N2CCC[C@@H]2C(N)=O)NC1=O` the value was 0.875 (inactive).

The test is the same for the next values; noted with them: PEO1/OlaR viability, CellTiter-Glo luminescence, 96 h; measured here: PEO1 parental Z-AUC; stronger effect = lower value.
Consider `CC[C@H](C=C[C@@H](C)[C@H]1CC[C@H]2[C@@H]3CC=C4C[C@@H](O)CC[C@]4(C)[C@@H]3CC[C@]12C)C(C)C`, for which the Z-AUC was determined as 1.79.
On the same count and under the same terms, for `COc1ccc(-c2ccc3ncc4c(c3c2)n(-c2ccc(N3CCNCC3)c(C(F)(F)F)c2)c(=O)n4C)cn1` the value was -2.24; for `CC(NCCc1ccc(O)cc1)C(O)c1ccc(O)cc1` (stereo not given), 0.762; for `Cc1ccc(C(=O)N(CCCN)[C@@H](c2oc3cc(Cl)ccc3c(=O)c2Cc2ccccc2)C(C)C)cc1`, -2.6.
For the compound `Cc1ccc(C(=O)N(CCCN)[C@@H](c2nc3cc(Cl)ccc3c(=O)n2Cc2ccccc2)C(C)C)cc1`, the Z-AUC was -2.53.
In the case of `Clc1ccc(COC(Cn2ccnc2)c2ccc(Cl)cc2Cl)c(Cl)c1` (stereo not given), the Z-AUC turned out to be 0.118.
The same measure, in the same setting: for `CCCCC[C@H](O)C=C[C@H]1[C@H](O)CC(=O)[C@H]1CC=CCCCC(=O)O` the value was 0.516; for `C=C1c2cccc(O)c2C(O)=C2C(=O)[C@@]3(O)C(O)=C(C(N)=O)C(=O)[C@@H](N(C)C)[C@@H]3[C@@H](O)[C@H]12`, -0.453.
Consider `O=C1NC(=O)C(c2cnc3ccccn23)=C1c1cn2c3c(cccc13)CN(C(=O)N1CCOCC1)CC2`, for which the Z-AUC was -1.91.
Take `Nc1ccc(-c2ccc3ncc4ccc(=O)n(-c5cccc(C(F)(F)F)c5)c4c3c2)cn1`: the Z-AUC was -2.21.
The same measure, in the same setting: under `CCCCC(F)(F)[C@@]1(O)CC[C@H]2[C@H](CC(=O)[C@@H]2CCCCCCC(=O)O)O1` stands 0.401; under `CCC(=O)N1CCN(c2ccc(-n3c(=O)ccc4cnc5ccc(-c6cnc7ccccc7c6)cc5c43)cc2C(F)(F)F)CC1`, -1.67; under `C[C@H]1COC2=C1C(=O)C(=O)c1c2ccc2c1CCCC2(C)C`, 1.64.
On the same count and under the same terms, under `N#CC(c1ccc(Cl)cc1)c1c(Cl)cc(-n2ncc(=O)[nH]c2=O)cc1Cl` (stereo not given) stands -1.19; under `COc1ccnc(CS(=O)c2nc3ccc(OC(F)F)cc3[nH]2)c1OC` (stereo not given), 1.02.
The same measure, in the same setting: under `Cc1cc2c(cc1C1(c3ccc(C(=O)O)cn3)CC1)C(C)(C)CCC2(C)C` stands 0.647; under `CN1CCN2c3ncccc3Cc3ccccc3C2C1` (stereo not given), -0.0867.
Regarding `O=C(NCCCCN1CCOCC1)c1cc2ccccc2o1`, the Z-AUC is 1.22.
Same read-out and setting: for `COc1cc2c(cc1OC)CC(=O)N(CCCN(C)C[C@H]1Cc3cc(OC)c(OC)cc31)CC2` the value was 0.523.
Still for that read-out and setting: for `CC(C)C[C@@H](N)[C@H](O)C(=O)N[C@H](C(=O)N[C@H](C(=O)N[C@@H](CC(=O)O)C(=O)O)C(C)C)C(C)C` the value was -0.6; for `CS(=O)(=O)c1ccc(C2=C(c3ccccc3)C(=O)OC2)cc1`, 0.543.
Same read-out and setting: for `Cc1nc2c([nH]1)CCN(C(=O)c1ccc(NC(=O)c3ccccc3-c3ccccc3)cc1)c1ccccc1-2` the value was 0.56; for `CN(C)CCN(C)C(=O)c1ccc(NC(=O)Nc2ccc(-c3nc(N4CCOCC4)c4ccn(CC(F)(F)F)c4n3)cc2)cc1`, -1.35; for `CCC[C@H](Nc1nc(-c2ccc(NC(=O)NCC)c(OC)c2)ncc1C)c1cccnc1`, -2.97.
As to `O=C(O)c1nc(=O)[nH]c(=O)[nH]1`, the Z-AUC was -0.133.
The same measure, in the same setting: under `CCCCOCCOc1nc(-c2ccc(C(=O)O)c(F)c2)sc1C` stands 0.866.
Still for that read-out and setting: for `NS(=O)(=O)c1cc(Cl)c(Cl)c(S(N)(=O)=O)c1` the value was 0.261; for `N#Cc1c(N(CC(=O)O)CC(=O)O)sc(C(=O)O)c1CC(=O)O`, 0.76.
On the same count and under the same terms, under `Cc1cc(NC(=O)Nc2ccc(N(C)C)cc2)c2cc(F)cc(F)c2n1` stands -0.66; under `O=C(O)Cc1cccc(OCCCN(Cc2cccc(C(F)(F)F)c2Cl)CC(c2ccccc2)c2ccccc2)c1`, 0.225; under `CN1C(=O)C[C@H](C(=O)N[C@@H](Cc2cnc[nH]2)C(=O)N2CCC[C@@H]2C(N)=O)NC1=O`, 1.25.
